Source: PubChem (National Center for Advancing Translational Sciences (NCATS))
RORgamma inh: blocks mouse ROR gamma transcriptional activity. P51450. Drosophila S2 Gal4-RORgamma UAS-luciferase reporter, 20 h. Potency, µM (top dose mostly 53.6 µM), actives largely listed as inhibitors. hit rate 5.4% among 310,000. AID 2551; further: nearly all actives have a fitted effect of over 60% in size
Target sequence (P51450 whole entry, looked up, the tested form may be a part): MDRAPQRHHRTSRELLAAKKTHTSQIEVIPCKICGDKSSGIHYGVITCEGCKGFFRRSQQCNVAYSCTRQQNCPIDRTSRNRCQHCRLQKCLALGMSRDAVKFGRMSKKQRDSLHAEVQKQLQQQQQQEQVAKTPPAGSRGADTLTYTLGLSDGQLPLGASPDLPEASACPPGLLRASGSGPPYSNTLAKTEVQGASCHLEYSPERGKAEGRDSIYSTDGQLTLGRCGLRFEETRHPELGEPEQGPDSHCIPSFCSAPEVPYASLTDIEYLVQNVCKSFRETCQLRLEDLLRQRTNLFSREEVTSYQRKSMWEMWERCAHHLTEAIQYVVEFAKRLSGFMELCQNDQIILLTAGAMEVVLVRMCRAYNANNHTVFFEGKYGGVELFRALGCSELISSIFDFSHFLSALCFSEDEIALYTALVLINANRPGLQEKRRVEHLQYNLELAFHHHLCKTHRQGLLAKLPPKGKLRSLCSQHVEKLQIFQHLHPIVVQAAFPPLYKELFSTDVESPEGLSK
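Using a luciferase readout, inhibitors were identified by reduced reporter activity in Drosophila cells coexpressing a copper-inducible Gal4–ROR gamma fusion and UAS-driven Photinus luciferase, incubated 20 hr after 700 uM copper sulfate.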
Gal4-VP16 FLuc: Gal4-VP16 reporter inhibition counter-screen; Drosophila S2 Gal4-VP16 UAS-luciferase, luminescence, 20 h; Potency, µM (titrated, usually from 53.6 µM), hits mostly inhibitors; hit rate 3.5% among 310,000; AID 2546;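 further: Gal4-VP16 expression switched on by copper sulfate through the metallothionein promoter; nearly all actives have a fitted effect of over 50% in size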
ELG1 DNA repair: inhibitors of ELG1-dependent DNA repair in HEK293T cells; HEK293T ELG1-luciferase reporter, luminescence, 16 h; DNA damage induced by 5-fluorouridine; Potency, µM (doses to about 46.1 µM), actives largely listed as inhibitors; hit rate 2.3% among 330,000; AID 504467; further: nearly all actives have a fitted effect of over 55% in size
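Overnight (16 hr) co-exposure of 2,000 cells/well to 5-fluorouridine and compound at 37 °C preceded detection. Luciferase was quantified via ONE-Glo luminescence; loss of signal denotes inhibition.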
IL1B secr inh: inflammasome signaling inhibition, IL-1 beta readout | AID 743279 | hit rate 4.7% among 360,000 | THP-1 LPS/ATP IL-1B secretion, AlphaLISA, 16 h; hits give low values | activity change, % at 57.5 µM; in the data active means activity change below about -50%; inconclusive means mostly about -30% to -49%
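Secreted IL-1B measured by AlphaLISA bead assay after 16 h compound exposure of THP-1 cells; compounds (final up to 57.5 uM) added 1 h before LPS (250 ng/mL) and ATP (1.25 mM) stimulation; lower signal means less secretion.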
DT40 TDP1 CPT: growth inhibition of DT40 Tdp1-/-;hTDP1 cells with camptothecin (screen for TDP1 inhibitors) | chicken DT40 Tdp1-/-;hTDP1 cells + 20 nM CPT, ATP luminescence, 48 h | Potency, µM (top dose mostly 46.2 µM), most hits filed as inhibitors | hit rate 12% among 420,000; further: nearly all actives have a fitted effect of over 55% in size
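Cell growth measured by CellTiter-Glo luminescence after a minimum 48 h, 37 C compound exposure with 20 nM CPT in Tdp1-knockout DT40 cells stably expressing hTDP1, seeded 400/well; qHTS titration format.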
TDP1 cell noCPT: qHTS for Inhibitors of human tyrosyl-DNA phosphodiesterase 1 (TDP1): qHTS in cells in absence of CPT | hit rate 15% among 420,000 | DT40 Tdp1-/- hTDP1 cells, no CPT, ATP luminescence, 48 h | Potency, µM (titrated, usually from 46.2 µM), hits mostly inhibitors | AID 686978, 2013; further: nearly all actives have a fitted effect of over 55% in size
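Readout: luminescence from CellTiter-Glo after 30 min in the dark at RT. Cells: DT40 Tdp1-/- with stable hTDP1, 400/well. Exposure: compounds alone, ≥48 hr, 37 °C.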
A number is an active result; - = inactive; ? = inconclusive; . = not tested or not shown; [ ] = dose if it differs, or a comment. The list is not random: actives were taken first. Their share in the collection is about 21%. Unless noted, the call rests on the fitted dose curve; in most records, active means well fitted curve in the direction sought with a large enough effect; inconclusive means small, poorly fitted or top-dose-only effect, or another doubt; inactive means no such curve, though single readings can be large; an effect the other way counts as inactive or inconclusive.

SMILES | RORgamma inh | Gal4-VP16 FLuc | ELG1 DNA repair | IL1B secr inh | DT40 TDP1 CPT | TDP1 cell noCPT
C=C(CN(C)C)C(=O)c1cc(C)ccc1C | . | . | . | -101 | 0.58µM | 1µM
Nc1nc2ccccc2n1C(=O)c1ccc(F)cc1 | 2.2µM | 11µM | ? | - | ? | 18µM
O=C(Nc1c2c(nn1-c1ccccc1)CS(=O)(=O)C2)c1ccc(Br)o1 | . | . | . | - | - | -
COC(=O)[C@@]12CCCCN1[C@H](c1ccc(-c3ccccc3)cc1)[C@@H]1C(=O)N(C)C(=O)[C@@H]12 | . | . | - | - | 21µM | ?
CNC(=O)c1ccsc1NC(=O)CS(=O)(=O)c1ccc(F)cc1 | . | . | . | - | ? | ?
Cc1cc(Cl)n2c(nc3ccccc32)c1C#N | 3.2µM | ? | 21µM | -100 | 0.41µM | 0.46µM
O=C(NCCCc1ccccc1)c1cccc(NC(=O)C2CCCC2)c1 | . | . | . | - | - | -
O=S(=O)(c1ccc(NC(=S)N2CCOCC2)cc1)N1CCCCC1 | . | . | . | - | - | 15µM
O=C1C=C(c2cccc(OCc3ccccc3)c2)C[C@@H](c2ccc3c(c2)OCO3)C1 | . | . | - | - | - | -
CCCCCCN1C[C@@H](O)[C@H](n2cc(-c3ccc(F)cc3)nn2)C[C@@H]1c1ccc(C)cc1 | . | . | . | - | ? | 20.6µM
CCc1nc2ccc(C(=O)NC3CCN(C)CC3)cn2c1N(C)CCC(C)C | . | . | . | - | ? | ?
Cc1ccc(S(=O)(=O)N2CCCc3cc(NS(=O)(=O)c4ccc(F)cc4)ccc32)cc1 | . | . | . | . | ? | 18µM
CC(=O)/C(=N\Nc1ccc(Cl)cc1)Sc1nnc(-c2ccccc2)n1-c1ccccc1 | 6.3µM | 6.3µM | ? | - | ? | ?
CCOC(=O)[C@]12CCC=C1N(Cc1cccc3ccccc13)C(=O)[C@H](CC(=O)NCc1ccccc1)C2 | . | . | . | - | ? | ?
O=C(NC(=S)Nc1ccc(CN2CCOCC2)cc1)c1ccccc1[N+](=O)[O-] | - | - | - | - | - | -
COc1ccc(OC)c(N=Cc2c(O)c3ccccc3oc2=O)c1 | . | . | - | - | ? | ?
CCCNC(=O)c1cc(S(=O)(=O)N2CCc3ccccc32)ccc1F | ? | ? | ? | - | 5.2µM | 15µM
Cc1ccc(N(CCCCN2C(=O)c3ccccc3C2=O)C(=O)c2cccc([N+](=O)[O-])c2)cc1 | - | - | ? | - | ? | 16µM
CC1CCN(CCCNc2cc(NCCO)c([N+](=O)[O-])c3nonc23)CC1 | - | - | - | - | - | -
CC(C)[C@H](NC(=O)OC(C)(C)C)c1cc(C(=O)NCCO)c(N)s1 | . | . | . | - | - | -
CC(=O)N(C1=C(O)c2ccccc2C(=O)C1=O)C1CCCCC1 | - | - | - | - | ? | -
Cc1cc(C)c(C(=O)CC(=O)c2cccnc2)c(C)c1 | . | . | . | - | ? | ?
CCn1c(SCC(=O)N2CCN(c3ccccc3)CC2)nnc1-c1ccncc1 | - | - | - | . | . | .
O=C(NC(=S)Nc1ccc(CN2CCOCC2)cc1)c1ccc([N+](=O)[O-])cc1Cl | 7.9µM | ? | ? | - | - | 26µM
O=C(CCC(=O)N1CCOc2ccccc21)NCCCN1CCN(Cc2ccccc2)CC1 | - | - | - | - | - | ?
SMILES | RORgamma inh | Gal4-VP16 FLuc | ELG1 DNA repair | IL1B secr inh | DT40 TDP1 CPT | TDP1 cell noCPT
O=C(COc1ccc2ccccc2c1Br)NC(=S)Nc1cccc(CO)c1 | 7.94µM | 10µM | ? | - | - | ?
COc1ccc(OC)c(N2C(=O)CC(NNC(=O)c3ccc4c(c3)OCO4)C2=O)c1 (stereo not given) | . | . | - | - | - | -
CC1=C(c2ccc(C)c(C)c2)S(=O)(=O)N=C1N1CCC(C(=O)Nc2ccc(Cl)cc2)CC1 | . | . | . | . | 16.4µM | 14.6µM
CN(C)c1ccc(CC2C(=O)Nc3ccccc32)cc1 (stereo not given) | - | - | ? | - | ? | ?
C=CC[C@H](CC(=O)N(CCO)Cc1ccccc1)C(=O)N[C@H](COC(=O)[C@@H](CC=C)Cc1ccc(F)cc1)C(C)(C)C | . | . | ? | -61 | ? | ?
CCCCn1c(N)c(N(CC(C)C)C(=O)CCC2CCCCC2)c(=O)[nH]c1=O | - | - | - | - | - | -
Cc1cccc(-n2nnc(C(=O)Nc3ccc(F)cc3)c2N)c1 | ? | - | ? | - | ? | ?
CN(C)CCCNC(=O)c1ccc(-c2nc(-c3ccc(Cl)cc3)cs2)cc1 | - | ? | ? | -97 | 16µM | 21µM
COc1cc(NC(=O)CN2CCN(c3ccc(F)cc3)CC2)cc(OC)c1 | . | . | . | . | - | ?
CCOC(=O)NC(=O)/C(C#N)=N\Nc1ccc(Cl)cc1 | ? | - | - | - | - | -
COc1ccc(-c2c(=O)n(OCc3ccccc3[N+](=O)[O-])c3ccccc3[n+]2[O-])c(OC)c1 | - | - | ? | - | ? | 18µM
Cc1ccc2nc(N(CCN(C)C)C(=O)c3ccc4ccccc4c3)sc2c1 | - | - | - | - | ? | ?
COc1cccc(C(=O)N2CCCC(c3nc(SCCN4CCOCC4)ncc3C)C2)c1 (stereo not given) | . | . | . | . | ? | 16µM
COc1ccc(-c2nn(CCC(=O)O)cc2CCC(=O)O)cc1 | - | - | - | - | - | -
COc1ccc(NC(=O)N(C)C[C@H]2Oc3ccc(NC(=O)Cc4ccccc4)cc3CC(=O)N([C@H](C)CO)C[C@H]2C)cc1 | . | . | - | - | - | -
Cc1ccc(CNS(=O)(=O)c2cnc(N)nc2)cc1 | . | . | . | . | - | -
O=C(CN1CCN(CC(=O)Nc2ccc3c(c2)OC2(CCCCC2)O3)CC1)Nc1cccc(F)c1 | . | . | . | . | 23µM | 16µM
CC(C)NC(=O)N(C)C[C@H]1OCc2cnnn2CCCC(=O)N([C@H](C)CO)C[C@H]1C | . | . | . | - | - | -
NC(=S)NN=C1C=CCCC1 | . | . | . | - | 2.91µM | 4.61µM
CCOC(=O)[C@]12Cc3c(cc(OC)c(OC)c3OC)[C@H]1N(Cc1ccccc1)C(=O)c1cc(F)c(F)cc12 | . | . | . | -68 | ? | 26µM
Cc1ccsc1/C=N/NC(=O)CSCc1ccc(Cl)cc1 | 11µM | 10µM | - | - | - | -
CN1CCN(Cc2nc3ccccc3c(=O)n2Cc2nc(-c3ccc([N+](=O)[O-])cc3)cs2)CC1 | 7.9µM | 18µM | ? | -97 | 18µM | 5.8µM
NC(=O)COc1ccc(/C=C2\C(=O)ON=C2c2ccccc2)cc1 | . | . | ? | ? | 16.4µM | 14.6µM
CC1CCN(S(=O)(=O)c2cccc(-c3cn4cc(Cl)ccc4n3)c2)CC1 | - | - | - | - | ? | 23.1µM
Cc1ccc(-n2nc(C(=O)Nc3ccc(F)cc3Cl)c(=O)n(C)c2=O)cc1 | . | . | . | . | - | -
COc1ccc(NC(=O)CN2CCC(C(=O)c3ccc(F)cc3)CC2)c(OC)c1 | - | - | ? | - | ? | 20.6µM
CC1(C(=O)NCCC#N)CCN1C(=O)c1ccccc1CCc1ccccc1 (stereo not given) | . | . | . | - | ? | -
COc1ccc(NC(=O)c2ccc3c(c2)nnn3C2CCCC2)cc1Cl | . | . | . | . | - | -
